Screening data from PubChem.
Sm TGR inh: inhibitors of Schistosoma mansoni thioredoxin glutathione reductase; Q962Y6; purified TGR, DTNB reduction, TNB absorbance 405 nm; Potency, µM (doses to about 114 µM), inactives show at the highest dose activity change, negative = inhibition, most hits filed as inhibitors; 360,000 tested, 3% active; AID 485364; further: on the % scale 0 is the no-effect control and ±100 the full control effect; nearly all actives have a fitted effect of over 60% in size
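Kinetic colorimetric format: TGR-catalysed, NADPH-driven DTNB reduction monitored via TNB absorbance. Enzyme dispensed at 20 nM; compound exposure 15 min at room temperature before reaction start.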
TbPYK inhibitor: blocks Trypanosoma brucei pyruvate kinase | 410,000 tested, 0.12% active | Potency, µM (titrated, usually from 76.8 µM), without a hit: at the top dose activity, negative = inhibition, most hits filed as inhibitors | TbPYK enzyme, Kinase-Glo Plus ATP luminescence, 45 min | AID 624173; further: on the % scale 0 is the no-effect control and ±100 the full control effect; nearly all actives have a fitted effect of over 50% in size
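Luminescence from Kinase-Glo Plus, added after a 45-minute room-temperature reaction, served as the end-point read-out. The enzyme and substrate were preincubated with compound before ADP (130 uM final) initiated turnover. Concentration-effect curves came from normalized qHTS data.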
NS1 inh: blocks influenza NS1 protein function; Potency, µM (top dose mostly 46.1 µM), without a hit: at the top dose activity, positive = more growth; AID 2326; 270,000 tested, 0.4% active; calls by dose curve; further: actives are rising curves; nearly all actives have a fitted effect of over 50% in size
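Read-out: OD600 growth recovery of NS1-expressing budding yeast. Cells grown overnight at 30C in -URA glucose medium, washed, resuspended and diluted 1:100 in 2% galactose assay medium, pH 6.0. Same strain lacking NS1 served as positive control.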
LmPK inhibitor: blocks Leishmania mexicana pyruvate kinase activity; Q27686; purified LmPK, Kinase-Glo ATP luminescence, 1 h; Potency, µM (series often up to 57.5 µM), without a hit: at the highest dose activity change, negative = inhibition, usual class: inhibitors; 290,000 tested, 0.37% active; AID 1721; further: on the % scale 0 is the no-effect control and ±100 the full control effect
Target sequence (Q27686 whole entry, looked up): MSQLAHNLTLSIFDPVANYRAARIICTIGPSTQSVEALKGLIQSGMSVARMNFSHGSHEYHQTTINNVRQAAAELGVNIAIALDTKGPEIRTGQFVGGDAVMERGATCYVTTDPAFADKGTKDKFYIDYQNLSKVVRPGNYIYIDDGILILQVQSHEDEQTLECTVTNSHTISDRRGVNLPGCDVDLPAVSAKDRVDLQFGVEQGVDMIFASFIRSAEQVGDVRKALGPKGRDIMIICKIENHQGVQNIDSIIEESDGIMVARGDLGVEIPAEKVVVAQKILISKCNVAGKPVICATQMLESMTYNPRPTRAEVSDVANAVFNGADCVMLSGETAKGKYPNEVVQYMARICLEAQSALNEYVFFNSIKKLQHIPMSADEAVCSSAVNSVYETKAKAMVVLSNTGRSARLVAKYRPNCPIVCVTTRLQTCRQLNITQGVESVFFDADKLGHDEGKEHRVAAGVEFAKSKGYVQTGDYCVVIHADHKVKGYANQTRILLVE
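Screened at intermediate enzyme activity to detect both inhibitors and activators: LmPK at 0.1 nM, with a 0.5 nM enzyme column as activation reference. PEP 0.5 mM, ADP 0.1 mM; ATP detected by luminescence after 1 h.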
SARS PLP yeast: SARS-CoV PLP inhibition in yeast. 330,000 tested, 0.19% active. AID 485353. Potency, µM (titrated, usually from 32.9 µM), for the others: top-dose activity, positive = growth rescue, hits mostly activators. S. cerevisiae expressing SARS-CoV PLpro, growth rescue; calls by dose curve; further: 0% is about no effect; nearly all actives have a fitted effect of over 55% in size
RE007 growth inh: less growth of the S. pombe RE007 Vpr strain | S. pombe RE007 Vpr strain, BacTiter-Glo ATP luminescence, 24 h | Potency, µM (titrated, usually from 92.2 µM), inactives show top-dose activity change, negative = less growth, hits mostly inhibitors | 360,000 tested, 0.21% active; active means well fitted falling curve with a large enough effect; inconclusive means small, poorly fitted or top-dose-only effect; inactive means no such curve, though single readings can be large or run the other way; further: on the % scale 0 is the no-effect control and ±100 the full control effect; nearly all actives have a fitted effect of over 50% in size
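Fission yeast strain RE007, carrying one chromosomally integrated HIV-1 vpr copy, was seeded at OD 0.01 in PMG+AL medium with 23 nL pinned compound. After 24 h at 30 °C and 99% humidity, viability was read by BacTiter-Glo luminescence.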
* hit, by the source's call; u = inconclusive; x = no result given; [ ] = remark or other dose. Shown are actives, neighbours in structure and some others; about 3.3% of the full set was active somewhere. Unless noted, the call rests on the fitted dose curve; in most records, active means well fitted curve in the direction sought with a large enough effect; inconclusive means small, poorly fitted or top-dose-only effect, or another doubt; inactive means no such curve, though single readings can be large; an effect the other way counts as inactive or inconclusive. Potency means the concentration at half of the fitted maximal effect.

SMILES | Sm TGR inh | TbPYK inhibitor | NS1 inh | LmPK inhibitor | SARS PLP yeast | RE007 growth inh
CN(C)CC/C=C1\c2ccccc2COc2ccc(CC(=O)O)cc21 | x | 10.1% | x | x | x | x
O=S(=O)(c1ccc(Cl)cc1)c1nc(-c2cccs2)oc1SCc1ccc(F)cc1 | -10.4% | -7.0% | x | x | x | x
O=C(O)c1ccccc1C(=O)Nc1cc2c(cc1Br)-c1ccccc1C2=O | x | x | -2.9% | x | x | x
OCc1cn(-c2ccccc2)nc1-c1ccco1 | -13.9% | 3.8% | -8.7% | -28.3% | -5.5% | -15.8%
COc1cc(C2C(C#N)=C(N)Oc3cc(C)n(CC4CCCO4)c(=O)c32)cc2c1OCO2 (stereo not drawn) | 44.7µM* | 3.5% | 18.0% | 3.9% | 8.3% | 23.3%
O=C(/C=C/Sc1ccccc1)c1ccccc1 | 10µM* | 7.9% | -32.9% | u | -25.3% | u
Cc1ccc(C(=O)N/C(=C/c2ccco2)C(=O)NCc2ccco2)cc1 | 39.8µM* | -4.7% | 20.5% | 0.0% | 0.4% | -5.0%
CCOC(=O)C(=CNNc1c(C)csc1C(=O)OC)C(=O)OCC | 56.2µM* | -7.8% | 0.4% | -0.4% | -0.2% | 11.7%
CC(=O)Nc1ccc2c(c1)CCCC2 | -2.9% | 1.7% | -6.2% | -0.8% | -2.7% | -23.2%
C=CCSC1=N/C(=C\c2ccc(C)o2)C(=O)S1 | 39.8µM* | -3.7% | -44.6% | 12.7% | -0.2% | u
CC(=O)NC(CCC(N)=O)C(=O)O (stereo not drawn) | x | 3.0% | x | x | x | x
CCc1ccc(S(=O)(=O)NC(=S)NC2CCCCC2)cc1 | 12.6µM* | 0.7% | -77.6% | 1.0% | -1.6% | u
Cc1ccc(-c2csc3ncn(-n4c(C)ccc4C)c(=O)c23)o1 | 6.31µM* | u | 2.1% | 5.9% | -18.5% | -5.3%
O=C(NC(=S)Nc1ccc(S(=O)(=O)Nc2nccs2)cc1)c1ccccc1F | -6.0% | 2.0% | x | 6.6% | 3.5% | -0.5%
CCc1nnc(NS(=O)(=O)c2ccc(NC(=O)/C=C/C(=O)O)cc2)s1 | 5.62µM* | -5.9% | 27.5% | -2.1% | 6.2% | 14.3%
O=C(CSc1n[nH]c(-c2ccco2)n1)N1c2ccccc2Sc2ccccc21 | 35.5µM* | 7.4% | -19.7% | 8.9% | -12.8% | 8.3%
COc1ccccc1NC(=O)CSC1CC(=O)N(c2ccc3c(c2)OCO3)C1=O (stereo not drawn) | 12.6µM* | -0.1% | -11.7% | -8.9% | -15.2% | -4.9%
O=C1/C(=C\c2ccco2)SC(=S)N1C1CCCCC1 | 39.8µM* | x | 20.2% | 1.5% | -6.1% | x
Cc1oc2ccc(O)c(CN3CCCCCC3)c2c1C(=O)Nc1cccc(C(F)(F)F)c1 | -0.7% | -0.4% | x | x | x | x
Cc1oc2c(c(=O)c1C)C(=O)CC(c1ccccc1)C2 (stereo not drawn) | 0.7% | -3.4% | -29.1% | 1.3% | -5.9% | 11.6%
Cc1c(N=Nc2c(O)n(-c3ccc(Br)cc3)c(=O)[nH]c2=O)c(=O)n(-c2ccccc2)n1C | 10µM* | -3.3% | -13.6% | -0.5% | -0.5% | 2.5%
CCCCCC1CC(CC(=O)O)C(=O)O1 (stereo not drawn) | -31.1% | -4.3% | 15.7% | 2.6% | -0.4% | -3.9%
CCOC(=O)C1=C(C)N(c2ccc(OC)cc2)C(=O)/C1=C\c1cccs1 | -10.3% | 4.1% | -4.6% | 0.3% | -12.8% | 9.2%
CCOP(=O)(C1=C(O)C(=O)C(C(C)(C)C)=CC1=O)c1ccccc1 (stereo not drawn) | 1.41µM* | u | x | -1.7% | 12.1% | -13.0%
O=C(NCc1ccc2c(c1)CCN2C(=O)c1ccc(F)cc1)c1ccc(Br)o1 | -13.7% | 2.2% | x | x | x | x
SMILES | Sm TGR inh | TbPYK inhibitor | NS1 inh | LmPK inhibitor | SARS PLP yeast | RE007 growth inh
CCOC(=O)C1CCN(C(c2ccc(OCC)cc2)c2c(O)cc(C)n(CCOC)c2=O)CC1 (stereo not drawn) | 10µM* | -5.2% | x | x | x | x
CC(C)(C)c1cc(C(=O)CCN2CCOCC2)cc(C(C)(C)C)c1O | 3.55µM* | 4.8% | -61.0% | 0.2% | -9.3% | 7.6%
C[C@H](NC(=O)N1CCc2nc(-c3ccccc3)c3c(c2C1)CO[C@@H](C)C3)c1ccccc1 | x | x | x | -3.7%[11.5 µM] | x | x
C[n+]1c2ccccc2nc2ccc(NCCO)cc21 | 10µM* | u | -0.8% | -1.7% | 0.5% | 3.55µM*
Cc1ccc(-n2nnnc2CNC(=O)c2ccc(F)cc2)cc1C | 6.4% | 1.3% | x | x | x | x
O=C(O)C1Nc2c(O)cc(Cl)c([N+](=O)[O-])c2C2C=CCC12 (stereo not drawn) | 3.55µM* | -26.5% | x | u | u | 4.7%
O=C(c1cnc(N2CCCCC2)c2ccccc12)N1CCN(c2ccc(F)cc2)CC1 | -3.5% | -2.0% | x | x | x | x
Cc1ccc(C)c(NC(=O)CCCN2C(=O)C(c3ccccc3)Oc3cccnc32)c1 (stereo not drawn) | -0.4% | 2.8% | x | x | x | x
Cc1nnsc1C(=O)NNc1ccc(C(C)(C)C)cc1 | 35.5µM* | -2.9% | -3.5% | 13.7% | -1.7% | 9.2%
O=C1C(=Cc2ccco2)CCC1=Cc1ccco1 | x | u | x | x | x | -12.7%
O=C(NCc1cccnc1)/C(=C/c1ccc(-c2ccc(Cl)cc2)o1)S(=O)(=O)c1ccccc1 | 20µM* | -1.4% | -18.1% | -7.6% | -8.8% | -3.7%
Cc1ccc(S(=O)(=O)Nc2ccc(NC(=O)/C=C/C(=O)O)cc2)cc1 | 50.1µM* | 2.5% | 9.7% | 0.5% | 0.0% | -18.5%
CCOC(=O)c1cnc(Nc2nc3ccccc3o2)nc1CN1CCN(c2ccccc2)CC1 | x | x | -1.1% | x | x | x
COc1ccc(C2NC(=S)N3C(c4ccc(OC)c(OC)c4)NC(=S)N23)cc1OC (stereo not drawn) | x | -5.1% | x | x | x | x
CCCCOc1ccc(CNC(=O)C2CCCN(c3nnc(-n4c(C)ccc4C)s3)C2)cc1 (stereo not drawn) | -35.5% | -0.9% | x | x | x | x
COc1ccc(C(=O)O/N=C(\C)c2ccccc2)cc1 | 5.6% | 12.6µM* | -118.6% | 6.31µM* | -3.0% | -1.3%
CC1CCN(S(=O)(=O)c2ccc3c(ccn3CC(=O)NCc3ccccc3F)c2)CC1 | 16.0% | 1.1% | x | x | x | x
Cc1ccc(-c2cn3cccc(C)c3n2)cc1 | 14.0% | 0.8% | -8.3% | 25.1µM* | -3.4% | -23.6%
